Values without a mark were called inactive.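 How the source made its calls: active = AUC reduced over 20% with Padj below 0.05 in at least 2 of 3 replicates; inactive = otherwise.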
What was measured:
Test in all cases: growth AUC relative to DMSO control (median of replicates) (fraction); higher = more growth (less inhibition), active = hit call of the paper
Settings in all cases: 20 µM; 24 h
Akkermansia muciniphila = test system: Akkermansia muciniphila
Procedure, shortened: (§1)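 In round-bottom 96-well plates sealed with pierced gas-permeable seals, gut bacterial monocultures in mGAM were grown anaerobically at 37 °C from OD600 0.05 with 20 µM compound (1% DMSO). OD600 readings were taken hourly for 24 h, and the minimum OD was set to 0. Area under the growth curve was then normalised to the plate median of solvent-only wells, or to row and column medians on the industrial chemical plate. The value given is the median of three biological replicates grown on separate days.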

Bacteroides caccae = test system: Bacteroides caccae
Procedure, shortened: as §1

Bacteroides clarus = test system: Bacteroides clarus
Procedure, shortened: as §1

Bacteroides dorei = test system: Bacteroides dorei
Procedure, shortened: as §1

Bacteroides stercoris = test system: Bacteroides stercoris
Procedure, shortened: as §1

[1] = test system: Bacteroides thetaiotaomicron
Procedure, shortened: as §1

Bacteroides uniformis = test system: Bacteroides uniformis
Procedure, shortened: as §1

[2] = test system: Bifidobacterium longum subsp. longum
Procedure, shortened: as §1

Clostridium difficile = test system: Clostridium difficile
Procedure, shortened: as §1

Collinsella aerofaciens = test system: Collinsella aerofaciens
Procedure, shortened: as §1

Structure (SMILES) | growth AUC (Akkermansia muciniphila) | growth AUC (Bacteroides caccae) | growth AUC (Bacteroides clarus) | growth AUC (Bacteroides dorei) | growth AUC (Bacteroides stercoris) | growth AUC [1] | growth AUC (Bacteroides uniformis) | growth AUC [2] | growth AUC (Clostridium difficile) | growth AUC (Collinsella aerofaciens)
O=C1C=C(N(Cc2ccc(Cl)nc2)CC(F)F)CO1 | 0.98 | 0.991 | 0.991 | 0.977 | 1.25 | 1.01 | 0.997 | 1.01 | 0.978 | 0.994
O=c1oc2ccccc2c(O)c1C1CC(c2ccc(-c3ccc(Br)cc3)cc2)Cc2ccccc21 (stereo not given) | 0.966 | 0.91 | 0.335 (active) | 0.89 | 0.00883 (active) | 0.788 (active) | 0.86 | 0.647 (active) | 0.263 (active) | 0.911
CCOP(=S)(OCC)SCn1nnc2ccccc2c1=O | 0.989 | 0.969 | 0.993 | 1.01 | 1.1 | 0.908 | 0.913 | 1.04 | 1.02 | 1.03
COc1cc(Cl)c(OC)cc1Cl | 1.03 | 1.04 | 1 | 1.04 | 1.01 | 1.04 | 1 | 0.995 | 1.05 | 1.11
CCCOCCN(C(=O)CCl)c1c(CC)cccc1CC | 1.11 | 0.979 | 0.981 | 0.976 | 0.919 | 0.95 | 0.895 | 1.05 | 0.971 | 0.972
CN(C)C(CSS(=O)(=O)c1ccccc1)CSS(=O)(=O)c1ccccc1 | 1.14 | 0.966 | 0.999 | 1.01 | 1.01 | 1.06 | 1.06 | 1.02 | 0.901 | 0.938
CS(=O)(=O)c1ccc(C(=O)C2C(=O)CCCC2=O)c(Cl)c1COCC(F)(F)F | 1.07 | 1.02 | 0.988 | 0.999 | 1.02 | 0.989 | 0.989 | 1.01 | 0.979 | 1.03
COCC(=O)N(c1c(C)cccc1C)[C@@H](C)C(=O)OC | 1.19 | 0.953 | 0.968 | 0.922 | 1 | 1.04 | 0.981 | 1.04 | 1.04 | 0.973
O=c1oc2ccccc2c(O)c1C1CCCc2ccccc21 (stereo not given) | 1.15 | 0.938 | 0.916 | 0.926 | 1.09 | 0.796 (active) | 0.701 (active) | 1.09 | 1.02 | 1
CCOCn1c(-c2ccc(Cl)cc2)c(C#N)c(Br)c1C(F)(F)F | 1.07 | 0.902 | 0.956 | 0.945 | 0.914 | 0.95 | 0.943 | 1.04 | 0.816 | 0.926
BrCCBr | 1.11 | 0.998 | 1.01 | 1.02 | 1.17 | 0.987 | 1 | 1.03 | 0.997 | 0.995
CC(C)NC(=O)N1CC(=O)N(c2cc(Cl)cc(Cl)c2)C1=O | 0.919 | 0.969 | 0.989 | 1.01 | 1.1 | 1.01 | 0.967 | 1.01 | 1.04 | 1.05
c1ccc2c(c1)-c1cccc3cccc-2c13 | 0.967 | 0.969 | 0.997 | 0.999 | 0.98 | 0.963 | 0.996 | 0.857 | 1.02 | 0.93
CCCCN(CCCC)SN(C)C(=O)Oc1cccc2c1OC(C)(C)C2 | 1.03 | 1.02 | 0.975 | 0.981 | 0.913 | 1.04 | 1.03 | 0.972 | 1.02 | 1.01
O=S(=O)(Oc1ccc(Cl)cc1)c1ccc(Cl)cc1 | 1.09 | 0.97 | 0.998 | 0.812 | 0.973 | 0.972 | 0.995 | 1.02 | 1.01 | 0.961
CC1(C)[C@H](C(=O)O[C@H](C#N)c2cccc(Oc3ccccc3)c2)[C@@H]1/C=C\C(=O)OC(C(F)(F)F)C(F)(F)F | 0.955 | 1.01 | 0.976 | 1.02 | 0.92 | 1.03 | 1.01 | 0.931 | 1.03 | 1.07
COc1cc(OC)nc(Sc2cccc(Cl)c2C(=O)O)n1 | 1.28 | 1.01 | 0.98 | 0.959 | 0.977 | 1.02 | 0.986 | 1 | 1.01 | 0.964
OC(c1ccc(Cl)cc1)(c1ccc(Cl)cc1)C(Cl)(Cl)Cl | 1.07 | 0.962 | 0.409 (active) | 0.954 | 0.0157 (active) | 0.379 (active) | 0.0202 (active) | 0.973 | 1.03 | 0.973
CC(C)N(C)S(=O)(=O)NC(=O)c1cc(-n2c(=O)cc(C(F)(F)F)n(C)c2=O)c(F)cc1Cl | 0.916 | 1.02 | 0.989 | 1 | 1.09 | 0.951 | 0.94 | 1 | 0.976 | 1.04
CC(C)OC(=O)Nc1ccccc1 | 0.984 | 1.02 | 1.02 | 1.07 | 1.12 | 1.01 | 0.98 | 0.988 | 1.05 | 1.02
Cc1ccc(NC(=O)N(C)C)cc1Cl | 0.946 | 1.04 | 0.989 | 1.01 | 0.954 | 1 | 0.976 | 0.827 | 1.01 | 0.989
c1cc2c3c(cccc3c1)CC2 | 0.966 | 1 | 1 | 1.01 | 0.991 | 0.999 | 0.994 | 0.961 | 0.993 | 0.995
Clc1cc(Cl)nc(-c2ccccc2)n1 | 1.12 | 0.877 | 0.99 | 0.995 | 1 | 0.971 | 0.956 | 1.09 | 0.956 | 0.927
COC(=O)N(OC)c1ccccc1COc1ccn(-c2ccc(Cl)cc2)n1 | 0.936 | 0.803 | 0.91 | 0.972 | 1.09 | 0.91 | 0.861 | 1.03 | 0.989 | 1
CCOC(=O)C(O)(c1ccc(Cl)cc1)c1ccc(Cl)cc1 | 0.996 | 0.872 | 0.78 (active) | 0.951 | 0.376 (active) | 0.874 | 0.991 | 0.997 | 1.04 | 0.978
COC(=O)C(C)N(C(=O)Cc1ccccc1)c1c(C)cccc1C (stereo not given) | 0.959 | 0.985 | 0.957 | 0.99 | 0.954 | 0.956 | 0.878 | 1.02 | 0.977 | 1.02
CC(C)N(Cc1ccccc1)C(=O)C(C)(C)C | 1.11 | 0.928 | 0.976 | 0.936 | 0.958 | 0.98 | 0.999 | 1.04 | 0.937 | 0.92
CC1(C)[C@H](C(=O)O[C@H](C#N)c2cccc(Oc3ccccc3)c2)[C@@H]1C=C(Br)Br | 0.878 | 0.983 | 0.982 | 1.04 | 1.04 | 1.02 | 1.05 | 0.843 | 1.02 | 0.935

Source: the supplement of paper PMC12669032
